The values that follow come from ChEMBL document CHEMBL3988442, “University of Dundee, Small-Polar-MMV Screening Library” (2021).

For some of these results: Results with a measured potency or affinity are listed apart.

What all share (parameters): scale not given: direction of the effect not stated beside the values
The target of assay [1] is Protein translocase subunit SecA (Escherichia coli (strain K12)) (UniProt P10408). The assay is described as follows: Assay to Identify E. coli SecA ATPase Inhibitors. Format: functional. To be noted: 30 µM.
Protein translocase subunit SecA (Escherichia coli (strain K12)), sequence (P10408 whole entry): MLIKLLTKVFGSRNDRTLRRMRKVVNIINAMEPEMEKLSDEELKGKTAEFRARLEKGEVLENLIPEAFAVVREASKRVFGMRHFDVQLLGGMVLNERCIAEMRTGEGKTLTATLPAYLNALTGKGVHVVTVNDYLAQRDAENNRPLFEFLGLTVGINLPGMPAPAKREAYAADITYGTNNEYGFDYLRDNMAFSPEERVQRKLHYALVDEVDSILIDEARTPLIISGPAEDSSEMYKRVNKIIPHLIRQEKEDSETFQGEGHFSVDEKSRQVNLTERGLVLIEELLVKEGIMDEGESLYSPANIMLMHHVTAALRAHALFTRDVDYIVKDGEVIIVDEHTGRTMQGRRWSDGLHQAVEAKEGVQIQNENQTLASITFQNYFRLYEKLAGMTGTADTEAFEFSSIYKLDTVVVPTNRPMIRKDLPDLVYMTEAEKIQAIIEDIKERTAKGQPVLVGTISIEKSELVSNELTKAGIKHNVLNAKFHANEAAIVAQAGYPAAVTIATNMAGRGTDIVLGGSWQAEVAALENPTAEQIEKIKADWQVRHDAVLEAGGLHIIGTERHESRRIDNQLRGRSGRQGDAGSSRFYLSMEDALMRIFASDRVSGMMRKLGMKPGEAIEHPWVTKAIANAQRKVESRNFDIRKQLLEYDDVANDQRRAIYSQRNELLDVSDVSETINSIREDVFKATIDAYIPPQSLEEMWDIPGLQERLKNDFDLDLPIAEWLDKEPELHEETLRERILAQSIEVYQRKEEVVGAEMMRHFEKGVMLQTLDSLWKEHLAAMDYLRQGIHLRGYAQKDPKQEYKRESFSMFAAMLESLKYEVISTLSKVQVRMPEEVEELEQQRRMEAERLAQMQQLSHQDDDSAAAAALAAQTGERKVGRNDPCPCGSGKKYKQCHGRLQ
In assay [2] the target is T1, Ubiquitin-activating enzyme e1, putative (Leishmania donovani (strain BPK282A1)) (UniProt E9BSI1).
T1 sequence (whole entry): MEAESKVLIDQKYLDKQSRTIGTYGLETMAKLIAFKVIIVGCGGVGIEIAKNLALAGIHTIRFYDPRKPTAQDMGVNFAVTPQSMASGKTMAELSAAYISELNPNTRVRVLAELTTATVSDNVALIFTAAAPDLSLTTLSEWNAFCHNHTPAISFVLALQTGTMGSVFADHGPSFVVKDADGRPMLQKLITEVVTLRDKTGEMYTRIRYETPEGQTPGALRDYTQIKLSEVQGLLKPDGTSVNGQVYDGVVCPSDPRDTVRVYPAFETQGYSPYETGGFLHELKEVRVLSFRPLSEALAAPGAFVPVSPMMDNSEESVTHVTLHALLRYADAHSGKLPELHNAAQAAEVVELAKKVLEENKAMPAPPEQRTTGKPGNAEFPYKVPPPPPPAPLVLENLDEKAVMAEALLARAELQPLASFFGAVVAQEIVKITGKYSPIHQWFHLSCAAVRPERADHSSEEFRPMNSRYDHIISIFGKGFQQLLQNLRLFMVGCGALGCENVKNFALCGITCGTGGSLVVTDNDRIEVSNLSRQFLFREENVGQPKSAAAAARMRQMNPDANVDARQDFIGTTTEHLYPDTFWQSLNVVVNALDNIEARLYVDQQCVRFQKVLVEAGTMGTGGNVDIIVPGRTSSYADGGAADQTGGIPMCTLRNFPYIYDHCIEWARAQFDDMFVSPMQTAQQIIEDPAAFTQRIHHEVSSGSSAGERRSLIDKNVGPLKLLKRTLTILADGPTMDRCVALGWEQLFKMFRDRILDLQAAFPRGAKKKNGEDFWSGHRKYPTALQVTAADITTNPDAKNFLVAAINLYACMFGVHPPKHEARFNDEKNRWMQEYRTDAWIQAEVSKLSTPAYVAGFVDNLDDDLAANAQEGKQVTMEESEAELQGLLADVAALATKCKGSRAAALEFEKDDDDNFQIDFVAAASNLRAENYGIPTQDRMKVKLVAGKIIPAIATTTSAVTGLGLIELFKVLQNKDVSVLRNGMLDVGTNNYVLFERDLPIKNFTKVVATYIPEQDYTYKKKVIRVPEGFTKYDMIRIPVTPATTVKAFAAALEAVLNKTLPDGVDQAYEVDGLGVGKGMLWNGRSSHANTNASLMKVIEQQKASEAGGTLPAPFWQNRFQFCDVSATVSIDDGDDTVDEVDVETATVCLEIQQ
The assay is described as follows: Leishmania donovani Ubiquitin Activating Enzyme (LdE1). Format: functional. To be noted: 30 µM.

The target in assay [3] is AMP-activated protein kinase, AMPK (Homo sapiens) (UniProt P54646+O43741+P54619+Q9UGJ0+Q9Y478+Q13131+Q9UGI9). The assay is described as follows: AMP-dependent Kinase enzyme assay. An in vitro enzyme assay that detects ADP turnover that is directly proportional to AMPK activity. This uses naive AMPK that is activated during the assay with MK-8722. The format is functional. To be noted: 30 µM.

The target in assay [4] is Sialic acid-binding Ig-like lectin 9 (Homo sapiens) (UniProt Q9Y336). Description: Hs-Siglec9 ALPHAscreen SOP 20170721. The following applies: 10 µM.
Sialic acid-binding Ig-like lectin 9 (Homo sapiens), sequence (Q9Y336 whole entry): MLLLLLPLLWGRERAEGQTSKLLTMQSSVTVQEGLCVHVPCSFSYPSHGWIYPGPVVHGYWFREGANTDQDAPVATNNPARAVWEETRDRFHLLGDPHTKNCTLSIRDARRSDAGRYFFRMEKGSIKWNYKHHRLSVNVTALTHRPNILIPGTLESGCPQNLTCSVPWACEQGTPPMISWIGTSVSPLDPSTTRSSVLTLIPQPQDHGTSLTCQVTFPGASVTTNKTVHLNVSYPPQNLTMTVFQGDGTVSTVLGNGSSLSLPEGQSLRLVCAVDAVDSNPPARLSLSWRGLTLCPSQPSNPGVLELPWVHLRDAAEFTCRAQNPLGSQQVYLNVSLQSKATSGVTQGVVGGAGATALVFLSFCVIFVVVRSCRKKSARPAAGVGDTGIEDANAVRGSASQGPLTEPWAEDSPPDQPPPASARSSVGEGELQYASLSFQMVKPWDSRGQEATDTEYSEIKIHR
The test system of the next assay is Trypanosoma cruzi. The assay is described as follows: Trypanosoma cruzi phosphomannomutase and mannose-1-phosphate guanylyltransferase assay. The format is functional. The following applies: 10 µM.
Assay [5] deals with T2, Arginase-2, mitochondrial (Homo sapiens) (UniProt P78540).
T2 sequence (whole entry): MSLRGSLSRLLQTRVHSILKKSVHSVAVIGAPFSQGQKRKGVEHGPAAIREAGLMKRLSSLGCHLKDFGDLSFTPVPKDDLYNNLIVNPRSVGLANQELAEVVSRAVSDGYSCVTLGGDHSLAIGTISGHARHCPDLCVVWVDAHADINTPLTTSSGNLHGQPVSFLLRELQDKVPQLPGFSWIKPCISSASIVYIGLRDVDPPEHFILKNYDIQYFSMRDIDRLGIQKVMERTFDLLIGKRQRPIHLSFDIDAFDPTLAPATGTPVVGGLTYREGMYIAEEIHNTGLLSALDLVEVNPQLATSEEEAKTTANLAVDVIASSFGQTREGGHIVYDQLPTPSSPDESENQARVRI
Description: in vitro enzyme assay to detect the production of urea directly proportional to the activity of Arginase II. Further: in the data most compounds retested in dose-response had high values. Format: functional. The following applies: 33.3 µM.

For assay [6], the target named is T3, Proteasome subunit beta (Trypanosoma cruzi) (UniProt O96673).
T3 sequence (whole entry): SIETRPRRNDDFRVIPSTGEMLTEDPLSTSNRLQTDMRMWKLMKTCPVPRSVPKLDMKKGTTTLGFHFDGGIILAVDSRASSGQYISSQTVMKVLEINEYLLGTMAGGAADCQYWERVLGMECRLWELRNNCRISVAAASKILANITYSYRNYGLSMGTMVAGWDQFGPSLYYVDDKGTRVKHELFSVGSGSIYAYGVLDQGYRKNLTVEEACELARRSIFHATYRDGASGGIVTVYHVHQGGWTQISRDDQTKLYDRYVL
The assay is described as follows: Trypanosoma cruzi proteasome chymotrypsin-like activity (TcProtChymo) assay. Further: in the data most compounds retested in dose-response had high values. Format: functional. The following applies: 9.37 µM.

The next assay is filed under the species Homo sapiens. Description: To identify inhibition of the IFN signalling (Jak-Stat) pathway via expression of an eGFP reporter gene under the control of an IFN-stimulated response element (ISRE) containing MxA promoter. Format: functional. To be noted: 30 µM. For orientation: In a reporter assay the amount or activity of a reporter protein is the signal.
For assay [7], the target named is T4, Tyrosyl-tRNA synthetase, putative (Trypanosoma cruzi (strain CL Brener)) (UniProt Q4DSP6).
T4 sequence (whole entry): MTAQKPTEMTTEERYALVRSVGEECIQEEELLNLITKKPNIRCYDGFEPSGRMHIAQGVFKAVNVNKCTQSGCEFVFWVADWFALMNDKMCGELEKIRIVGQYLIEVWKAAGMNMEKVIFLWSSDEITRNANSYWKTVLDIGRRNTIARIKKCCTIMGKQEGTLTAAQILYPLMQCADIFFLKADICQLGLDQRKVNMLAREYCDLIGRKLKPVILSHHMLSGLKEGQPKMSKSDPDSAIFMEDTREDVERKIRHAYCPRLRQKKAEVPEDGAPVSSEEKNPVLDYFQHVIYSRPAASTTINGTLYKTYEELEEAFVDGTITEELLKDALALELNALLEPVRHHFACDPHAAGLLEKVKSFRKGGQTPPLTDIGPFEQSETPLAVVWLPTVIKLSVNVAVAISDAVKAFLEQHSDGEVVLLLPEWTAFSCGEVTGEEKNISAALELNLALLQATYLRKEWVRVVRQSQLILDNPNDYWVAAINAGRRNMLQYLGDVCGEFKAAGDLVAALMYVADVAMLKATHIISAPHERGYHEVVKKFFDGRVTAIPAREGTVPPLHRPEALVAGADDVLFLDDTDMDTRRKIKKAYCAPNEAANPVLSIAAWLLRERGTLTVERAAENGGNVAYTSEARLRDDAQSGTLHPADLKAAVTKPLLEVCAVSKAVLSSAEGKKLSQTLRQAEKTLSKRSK
Description: Trypanosoma cruzi tyrosyl tRNA synthetase (TcYRS) _High Tyrosine SOP. Further: in the data most compounds retested in dose-response had high values. The format is functional. To be noted: 30 µM.

The target in assay [8] is T4, Tyrosyl-tRNA synthetase, putative (Trypanosoma cruzi (strain CL Brener)). The assay is described as follows: Trypanosoma cruzi tyrosyl tRNA synthetase (TcYRS) SOP. To be noted: 30 µM. Format: functional.
For assay [9], the target named is Chromo domain-containing protein 1 (Saccharomyces cerevisiae (strain ATCC 204508 / S288c) (Baker's yeast)) (UniProt P32657). The assay is described as follows: ScCHD-1 Enzyme Inhibition Assay. Further: in the data most compounds retested in dose-response had high values. The following applies: 30 µM. Format: functional.
Chromo domain-containing protein 1 (Saccharomyces cerevisiae (strain ATCC 204508 / S288c) (Baker's yeast)), sequence (P32657 whole entry, the tested form may be a part): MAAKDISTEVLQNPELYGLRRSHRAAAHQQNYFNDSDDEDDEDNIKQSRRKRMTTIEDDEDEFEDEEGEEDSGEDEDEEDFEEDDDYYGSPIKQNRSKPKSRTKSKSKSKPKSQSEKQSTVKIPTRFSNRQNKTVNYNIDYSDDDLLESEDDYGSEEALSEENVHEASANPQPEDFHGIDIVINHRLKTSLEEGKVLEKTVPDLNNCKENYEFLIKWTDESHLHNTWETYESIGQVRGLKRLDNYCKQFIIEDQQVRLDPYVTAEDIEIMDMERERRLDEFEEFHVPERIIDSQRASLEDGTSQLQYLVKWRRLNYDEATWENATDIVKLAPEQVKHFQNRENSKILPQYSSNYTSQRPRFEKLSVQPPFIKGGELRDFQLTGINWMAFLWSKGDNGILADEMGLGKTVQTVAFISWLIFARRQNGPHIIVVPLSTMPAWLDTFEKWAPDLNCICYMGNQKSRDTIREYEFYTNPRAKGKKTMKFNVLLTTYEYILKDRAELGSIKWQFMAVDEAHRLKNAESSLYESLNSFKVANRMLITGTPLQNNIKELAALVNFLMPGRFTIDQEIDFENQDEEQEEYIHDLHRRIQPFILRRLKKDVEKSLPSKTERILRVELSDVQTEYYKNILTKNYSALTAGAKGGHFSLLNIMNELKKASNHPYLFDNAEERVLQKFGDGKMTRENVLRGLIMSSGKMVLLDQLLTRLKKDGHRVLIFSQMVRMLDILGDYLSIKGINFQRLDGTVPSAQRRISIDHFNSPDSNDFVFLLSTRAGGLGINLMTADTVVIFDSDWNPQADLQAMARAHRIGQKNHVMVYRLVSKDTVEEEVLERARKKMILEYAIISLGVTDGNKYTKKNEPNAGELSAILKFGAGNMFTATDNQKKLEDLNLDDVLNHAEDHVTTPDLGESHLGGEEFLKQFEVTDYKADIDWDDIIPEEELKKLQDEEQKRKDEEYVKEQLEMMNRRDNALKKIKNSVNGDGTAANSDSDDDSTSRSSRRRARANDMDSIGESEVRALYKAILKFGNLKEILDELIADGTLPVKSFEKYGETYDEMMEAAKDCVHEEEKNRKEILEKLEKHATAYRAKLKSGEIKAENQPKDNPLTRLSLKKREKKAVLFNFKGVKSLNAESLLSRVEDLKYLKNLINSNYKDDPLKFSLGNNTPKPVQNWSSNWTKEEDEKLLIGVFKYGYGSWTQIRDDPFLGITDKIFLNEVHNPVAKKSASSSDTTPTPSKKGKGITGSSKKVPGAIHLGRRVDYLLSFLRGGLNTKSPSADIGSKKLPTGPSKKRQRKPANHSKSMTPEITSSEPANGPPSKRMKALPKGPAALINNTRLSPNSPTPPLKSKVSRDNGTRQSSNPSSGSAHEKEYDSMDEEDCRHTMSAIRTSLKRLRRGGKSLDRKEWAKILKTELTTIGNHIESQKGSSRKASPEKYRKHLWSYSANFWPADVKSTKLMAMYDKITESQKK

`COCC(=O)N1CCN(Cc2coc(-c3cccc(F)c3)n2)CC1`: the Percent Effect in assay [1] is -5.28%; in [2], 0%; in assay [3], 2.98%; in assay [4], 4.95%; with Trypanosoma cruzi it was -2.62%; in assay [5], 0%. Moreover, the Percent Effect in assay [6] is 1.18%; in the assay filed under Homo sapiens it was 9.99%; in assay [7], 8.74%; in assay [8] it was 7.32%; in [9] it was 1.75%.
`Cc1ccoc1C(=O)N1CC[C@H]2O[C@@H](C)C[C@H]2C1`: the Percent Effect in assay [1] is -5.4%; in assay [2], 21.3%; in [3], -6.43%; in assay [4], 2.33%; in the assay with Trypanosoma cruzi, 5.6%; in [5] it was -45.3%. Also, the Percent Effect is 9.06% in [6]; 2.95% in the assay listed under Homo sapiens; 8.33% in [7]; 22.5% in assay [8]; -8.54% in assay [9].
On to `Cc1nc(N)cc(C2CN(C(=O)c3ccn(C)n3)CCO2)n1` (stereo unspecified), for which the Percent Effect is -6.21% in [1]; 17.6% in assay [2]; 0.477% in [3]; 3.12% in [4]; 0.198% in the assay on Trypanosoma cruzi; -3.94% in assay [5]. The Percent Effect was 10.4% in assay [6]; 8.03% in the assay listed under Homo sapiens; 3.23% in assay [7]; 16.9% in [8]; -24.2% in assay [9].
Consider `Cc1ccc2c(n1)N(CCn1cccn1)CCN(C(=O)NC1CC1)C2`, for which the Percent Effect is -4.03% in assay [1]; 10.8% in assay [2]; -7.12% in assay [3]; 26.1% in [4]; 6.55% in the assay with Trypanosoma cruzi; -1.24% in assay [5]. In addition, the Percent Effect is 18.1% in assay [6]; -2.83% in the assay filed under Homo sapiens; 5.38% in assay [7]; 16.1% in assay [8]; -4.31% in [9].
As to `Cc1cnc2n(c1=O)CC(C(=O)NC1CC1)CS2` (stereo unspecified), the Percent Effect in assay [1] was -4.55%; in assay [2], -21.9%; in assay [3], -9.15%; in [4] it was -1.37%; with Trypanosoma cruzi it was 0.979%; in [5], 4.54%. For the same compound, the Percent Effect was 6.21% in assay [6]; 1.36% in the assay filed under Homo sapiens; 2.15% in assay [7]; 0% in [8]; -5.19% in [9].
For `CN(C)CC(=O)N1C[C@@H]2CC[C@H](Oc3ccccc3Cl)[C@@H]2C1`, the Percent Effect in assay [1] was -5.55%; in assay [2] it was -4.05%; in assay [3] it was 9.46%; in assay [4], 5.31%; in the assay on Trypanosoma cruzi it was -2.17%; in assay [5], -3.48%. The Percent Effect in [6] was -2.5%; in the assay filed under Homo sapiens, 6.65%; in assay [7], -1.07%; in [8] it was 3.9%; in [9], 9.09%.
As for `Cc1cccc(CN2CCN(Cc3ccccc3)CC(O)C2)n1` (stereo unspecified), the Percent Effect is -1.78% in assay [1]; 0% in assay [2]; -4.59% in [3]; 2.56% in [4]; -0.193% in the assay on Trypanosoma cruzi; -1.43% in assay [5]. The Percent Effect in assay [6] was 9.14%; in the assay listed under Homo sapiens it was 4.22%; in [7] it was 8.99%; in [8], 19.5%; in [9] it was -3.04%.
For the compound `c1nc(COCC2CC2)c2n1CCCN(CC1CC1)C2`, the Percent Effect in [1] was -8.2%; in assay [2], -2.67%; in [3] it was 1.44%; in assay [4] it was 3.77%; in the assay with Trypanosoma cruzi, -2.12%; in assay [5], -22.4%. Also, the Percent Effect was -0.513% in assay [6]; -0.93% in the assay listed under Homo sapiens; -1.04% in assay [7]; 0% in assay [8]; 0.35% in assay [9].
Regarding `Cc1cc2ccccc2n1CCC(=O)NCc1ncc[nH]1`, the Percent Effect in [1] is -2.35%; in [2], 14.9%; in assay [3], 6.43%; in assay [4], -8.05%; with Trypanosoma cruzi, -4.74%; in assay [5], -1.16%. The Percent Effect in [6] is 15.6%; in the assay listed under Homo sapiens, 13.5%; in [7], 11.8%; in assay [8], 16.9%; in assay [9], -9.55%.
`O=C(NCCOc1cccc(Cl)c1)C1CC(=O)N(CC2CC2)C1` (stereo unspecified): the Percent Effect in [1] was -3.05%; in [2], 26.3%; in [3], 6.34%; in assay [4] it was -5.8%; in the assay on Trypanosoma cruzi, 6.82%; in assay [5] it was 4.32%. In addition, the Percent Effect in assay [6] was 13.3%; in the assay listed under Homo sapiens, -1.81%; in assay [7] it was 4.43%; in assay [8] it was 25.9%; in [9] it was -10.9%.
As to `Cn1cc(CN2CC[C@H]3OCC[C@@H](C(=O)N4CCCCO4)[C@@H]3C2)cn1`, the Percent Effect is -3.19% in assay [1]; 9.33% in assay [2]; -0.147% in assay [3]; 1.18% in assay [4]; -0.982% with Trypanosoma cruzi; -6.51% in [5]. Besides, the Percent Effect in [6] is 11.3%; in the assay filed under Homo sapiens, 6.18%; in assay [7] it was 2.12%; in [8], 7.69%; in assay [9], -4.05%.
